Among the data in PubChem BioAssay (EPA / NIEHS) are outcome and AC50 values, retold here.

Details in all cases: mRNA level, 48 h; actives raise or lower the signal
Read-out in assay [1]: Insulin-like growth factor-binding protein 1 (IGFBP1), IGFBP1 (gene 3484)
The assay is described as follows: LTEA_HepaRG_IGFBP1: Life Technologies and Expression Analysis (LTEA) Assay for Insulin-like growth factor-binding protein 1 (IGFBP1) using HepaRG (AID 2283508). A digest of the protocol:
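Differentiated human HepaRG cells in serum-free induction medium were exposed in duplicate for 48 h to eight concentrations, top 100 uM with half-log dilutions, in 0.5% DMSO. Transcript levels came from qRT-PCR normalised to ACTB, GAPDH and POLR2A, fitted bidirectionally against DMSO.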

Read-out in assay [2]: Interleukin 6 (IL6), IL6 (gene 3569)
The assay is described as follows: LTEA_HepaRG_IL6: Life Technologies and Expression Analysis (LTEA) Assay for Interleukin 6 (IL6) using HepaRG (AID 2283509). Put shortly: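 HepaRG cells exposed in duplicate for 48 h to eight half-log concentrations, top 100 uM, in 0.5% DMSO serum-free induction medium. mRNA measured by qRT-PCR, normalized to ACTB, GAPDH and POLR2A. Bidirectional fit versus DMSO.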

Read-out in assay [3]: Interleukin 6 Receptor (IL6R), IL6R (gene 3570)
The assay is described as follows: LTEA_HepaRG_IL6R: Life Technologies and Expression Analysis (LTEA) Assay for Interleukin 6 Receptor (IL6R) using HepaRG (AID 2283510). Put shortly: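 Concentration-response in human liver HepaRG cells: eight concentrations from 100 uM downward by half-logs, 48 h exposure, 0.5% DMSO vehicle. IL6R mRNA change measured by qRT-PCR and fitted in both directions relative to vehicle.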

Read-out in assay [4]: Potassium channel subfamily K member 1 (KCNK1), KCNK1 (gene 3775)
The assay is described as follows: LTEA_HepaRG_KCNK1: Life Technologies and Expression Analysis (LTEA) Assay for Potassium channel subfamily K member 1 (KCNK1) using HepaRG (AID 2283511). Put shortly:
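Differentiated HepaRG cells, 48 h exposure in serum-free induction medium with 0.5% DMSO; 8 concentrations, half-log from 100 uM, duplicate. KCNK1 mRNA by qRT-PCR, normalized to ACTB, GAPDH, POLR2A; bidirectional fit vs DMSO.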

Read-out in assay [5]: Keratin 19 (KRT19), KRT19 (gene 3880)
The assay is described as follows: LTEA_HepaRG_KRT19: Life Technologies and Expression Analysis (LTEA) Assay for Keratin 19 (KRT19) using HepaRG (AID 2283512). Put shortly:
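Differentiated human HepaRG cells, plated 48 h, were exposed in duplicate for 48 h in serum-free induction medium to eight half-log concentrations up to 100 uM in 0.5% DMSO. KRT19 mRNA was quantified by qRT-PCR, normalized to ACTB, GAPDH and POLR2A, and fitted bidirectionally versus DMSO.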

Read-out in assay [6]: JUN Transcription Factor, JUN (gene 3725)
The assay is described as follows: LTEA_HepaRG_JUN: Life Technologies and Expression Analysis (LTEA) Assay for JUN Transcription Factor using HepaRG (AID 2283513). Put shortly: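 Human HepaRG liver cells receive test chemicals in 0.5% DMSO for 48 h across an eight-point range topping at 100 uM. Expression changes in JUN are scored in both directions against the DMSO vehicle.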

Read-out in assay [7]: Lipase C (LIPC), LIPC (gene 3990)
The assay is described as follows: LTEA_HepaRG_LIPC: Life Technologies and Expression Analysis (LTEA) Assay for Lipase C (LIPC) using HepaRG (AID 2283514). Put shortly:
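HepaRG cells, 48 h after plating, treated in duplicate for 48 h in serum-free induction medium over 8 half-log concentrations from 100 uM, 0.5% DMSO. LIPC mRNA by TaqMan qRT-PCR normalized to ACTB/GAPDH/POLR2A; bidirectional fit versus DMSO.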

Read-out in assay [8]: Lipoprotein lipase (LPL), LPL (gene 4023)
The assay is described as follows: LTEA_HepaRG_LPL: Life Technologies and Expression Analysis (LTEA) Assay for Lipoprotein lipase (LPL) using HepaRG (AID 2283515). Put shortly: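 Differentiated HepaRG cells, plated 48 h, then exposed 48 h in serum-free induction medium to 8 concentrations (top 100 uM, half-log steps) in 0.5% DMSO, duplicate. LPL mRNA measured by qRT-PCR, normalized to ACTB, GAPDH and POLR2A.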

Read-out in assay [9]: MicroRNA 122 (MIR122), gene 406906
The assay is described as follows: LTEA_HepaRG_MIR122: Life Technologies and Expression Analysis (LTEA) Assay for MicroRNA 122 (MIR122) using HepaRG (AID 2283516). Further: the transcript read is the microRNA miR-122. A digest of the protocol:
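HepaRG, 48 h exposure, 8-pt half-log from 100 uM, 0.5% DMSO; TaqMan qRT-PCR; bidirectional fit vs DMSO.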

Read-out in assay [10]: matrix metalloproteinase-10 (MMP10), MMP10 (gene 4319)
The assay is described as follows: LTEA_HepaRG_MMP10: Life Technologies and Expression Analysis (LTEA) Assay for matrix metalloproteinase-10 (MMP10) using HepaRG (AID 2283517). A digest of the protocol:
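Differentiated HepaRG cells in serum-free induction medium exposed 48 h in duplicate to 8-point half-log series up to 100 uM in 0.5% DMSO. mRNA quantified by qRT-PCR, normalised to ACTB, GAPDH, POLR2A; bidirectional fit versus DMSO.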

Read-out in another assay: MYC, MYC (gene 4609)
The assay is described as follows: LTEA_HepaRG_MYC: Life Technologies and Expression Analysis (LTEA) Assay for MYC using HepaRG (AID 2283518). A digest of the protocol: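 Differentiated human HepaRG cells, plated 48 h then switched to serum-free induction medium, were exposed in duplicate for 48 h to 8-point half-log series up to 100 uM in 0.5% DMSO. MYC mRNA measured by qRT-PCR, normalized to ACTB/GAPDH/POLR2A.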

Read-out in assay [11]: matrix metalloproteinase-3 (MMP3), MMP3 (gene 4314)
The assay is described as follows: LTEA_HepaRG_MMP3: Life Technologies and Expression Analysis (LTEA) Assay for matrix metalloproteinase-3 (MMP3) using HepaRG (AID 2283519). A digest of the protocol:
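HepaRG cells (~100,000/well) in serum-free induction medium were dosed in duplicate for 48 h with an 8-point half-log series from 100 uM, 0.5% DMSO. MMP3 mRNA was quantified by Fluidigm TaqMan qRT-PCR, normalized to three housekeeping genes.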

Read-out in assay [12]: Paternally Expressed 10 (PEG10), PEG10 (gene 23089)
The assay is described as follows: LTEA_HepaRG_PEG10: Life Technologies and Expression Analysis (LTEA) Assay for Paternally Expressed 10 (PEG10) using HepaRG (AID 2283520). Put shortly:
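Chemicals tested on HepaRG cells for 48 h, highest concentration 100 uM. PEG10 expression assessed by qRT-PCR relative to DMSO control.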

Read-out in assay [13]: Nuclear factor NF-kappa-B p105 subunit (Homo sapiens) (UniProt P19838)
The assay is described as follows: LTEA_HepaRG_NFKB1: Life Technologies and Expression Analysis (LTEA) Assay for Nuclear Factor Kappa B Subunit 1 (NFKB1) using HepaRG (AID 2283521).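 Further: TaqMan qRT-PCR transcript normalised to ACTB GAPDH and POLR2A housekeeping genes.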 A digest of the protocol: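 Differentiated human HepaRG cells were exposed for 48 h in serum-free induction medium to eight concentrations (top 100 uM, half-log steps, 0.5% DMSO), in duplicate. NFKB1 mRNA was measured by TaqMan qRT-PCR, normalized to ACTB/GAPDH/POLR2A, and fitted bidirectionally against DMSO.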

Read-out in assay [14]: Protein phosphatase 2A (PPP2R4), PTPA (gene 5524)
The assay is described as follows: LTEA_HepaRG_PPP2R4: Life Technologies and Expression Analysis (LTEA) Assay for Protein phosphatase 2A (PPP2R4) using HepaRG (AID 2283522). A digest of the protocol: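 Gene-expression endpoint in HepaRG hepatic cells: 48 h treatment across eight half-log concentrations up to 100 uM in 0.5% DMSO. PPP2R4 mRNA by qRT-PCR, normalized to three endogenous control genes.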

Read-out in assay [15]: Phosphatase and tensin (PTEN), PTEN (gene 5728)
The assay is described as follows: LTEA_HepaRG_PTEN: Life Technologies and Expression Analysis (LTEA) Assay for Phosphatase and tensin (PTEN) using HepaRG (AID 2283523). A digest of the protocol:
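HepaRG cells, 48 h after plating, exposed in duplicate for 48 h in serum-free induction medium to 8 half-log concentrations up to 100 uM (0.5% DMSO). PTEN mRNA by qRT-PCR, normalized to ACTB, GAPDH, POLR2A; bidirectional fit versus DMSO.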

Read-out in assay [16]: solute carrier (SLC22A1), SLC22A1 (gene 6580)
The assay is described as follows: LTEA_HepaRG_SLC22A1: Life Technologies and Expression Analysis (LTEA) Assay for solute carrier (SLC22A1) using HepaRG (AID 2283524). Put shortly: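 Differentiated human HepaRG cells in serum-free induction medium, exposed 48 h in duplicate to 8-point half-log series from 100 µM top in 0.5% DMSO. SLC22A1 mRNA by TaqMan qRT-PCR normalized to ACTB, GAPDH, POLR2A; bidirectional fit versus DMSO.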

Read-out in assay [17]: Pyruvate Dehydrogenase Kinase 4 (PDK4), PDK4 (gene 5166)
The assay is described as follows: LTEA_HepaRG_PDK4: Life Technologies and Expression Analysis (LTEA) Assay for Pyruvate Dehydrogenase Kinase 4 (PDK4) using HepaRG (AID 2283525). Put shortly:
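HepaRG cells plated 48 h, then switched to serum-free induction medium and exposed in duplicate for 48 h to 8 half-log concentrations from 100 uM in 0.5% DMSO. PDK4 mRNA measured by qRT-PCR, normalized to ACTB, GAPDH and POLR2A; bidirectional fit versus DMSO.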

Read-out in assay [18]: NAD(P)H dehydrogenase [quinone] 1 (NQO1), NQO1 (gene 1728)
The assay is described as follows: LTEA_HepaRG_NQO1: Life Technologies and Expression Analysis (LTEA) Assay for NAD(P)H dehydrogenase [quinone] 1 (NQO1) using HepaRG (AID 2283526). Put shortly:
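Human HepaRG hepatic cells received chemicals for 48 h in serum-free induction medium with 0.5% DMSO, up to 100 uM. Expression was assessed by TaqMan qRT-PCR against housekeeping controls and fitted bidirectionally against DMSO.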

Read-out in assay [19]: Nuclear factor erythroid 2-related factor 2 (Homo sapiens) (UniProt Q16236)
The assay is described as follows: LTEA_HepaRG_NFE2L2: Life Technologies and Expression Analysis (LTEA) Assay for Nuclear factor erythroid 2-related factor 2 (NFE2L2) Transcription Factor using HepaRG (AID 2283527).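 On outcome: TaqMan qRT-PCR transcript level normalised to ACTB GAPDH and POLR2A housekeeping genes.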 Put shortly: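 Differentiated human HepaRG cells, serum-free induction medium, exposed 48 h in duplicate to eight half-log concentrations up to 100 uM in 0.5% DMSO. NFE2L2 mRNA by Fluidigm TaqMan qRT-PCR, normalised to ACTB, GAPDH, POLR2A; bidirectional change versus DMSO.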

Calls of active or inactive are those of the source. How the source made its calls: active means hit-call score of the fitted dose curve at least 0.9, where 1 is the maximum; inactive means score below 0.9.

Sequence of Nuclear factor erythroid 2-related factor 2 (Homo sapiens) (Q16236 whole entry, looked up): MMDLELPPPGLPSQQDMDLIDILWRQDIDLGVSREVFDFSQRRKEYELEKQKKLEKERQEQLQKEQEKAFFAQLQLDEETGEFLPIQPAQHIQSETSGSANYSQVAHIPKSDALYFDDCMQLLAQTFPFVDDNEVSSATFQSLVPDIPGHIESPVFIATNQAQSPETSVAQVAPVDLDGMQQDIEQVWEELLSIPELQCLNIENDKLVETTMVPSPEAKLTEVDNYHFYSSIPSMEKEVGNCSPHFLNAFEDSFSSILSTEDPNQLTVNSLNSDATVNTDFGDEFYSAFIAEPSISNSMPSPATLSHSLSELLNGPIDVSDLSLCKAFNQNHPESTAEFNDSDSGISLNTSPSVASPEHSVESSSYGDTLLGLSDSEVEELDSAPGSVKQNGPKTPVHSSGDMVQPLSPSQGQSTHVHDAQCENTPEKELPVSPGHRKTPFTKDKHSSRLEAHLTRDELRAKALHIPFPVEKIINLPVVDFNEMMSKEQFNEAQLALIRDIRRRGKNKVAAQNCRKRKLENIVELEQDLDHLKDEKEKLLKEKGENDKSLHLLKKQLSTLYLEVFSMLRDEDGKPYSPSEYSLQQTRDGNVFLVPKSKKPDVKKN
Sequence of Nuclear factor NF-kappa-B p105 subunit (Homo sapiens) (P19838 whole entry, looked up): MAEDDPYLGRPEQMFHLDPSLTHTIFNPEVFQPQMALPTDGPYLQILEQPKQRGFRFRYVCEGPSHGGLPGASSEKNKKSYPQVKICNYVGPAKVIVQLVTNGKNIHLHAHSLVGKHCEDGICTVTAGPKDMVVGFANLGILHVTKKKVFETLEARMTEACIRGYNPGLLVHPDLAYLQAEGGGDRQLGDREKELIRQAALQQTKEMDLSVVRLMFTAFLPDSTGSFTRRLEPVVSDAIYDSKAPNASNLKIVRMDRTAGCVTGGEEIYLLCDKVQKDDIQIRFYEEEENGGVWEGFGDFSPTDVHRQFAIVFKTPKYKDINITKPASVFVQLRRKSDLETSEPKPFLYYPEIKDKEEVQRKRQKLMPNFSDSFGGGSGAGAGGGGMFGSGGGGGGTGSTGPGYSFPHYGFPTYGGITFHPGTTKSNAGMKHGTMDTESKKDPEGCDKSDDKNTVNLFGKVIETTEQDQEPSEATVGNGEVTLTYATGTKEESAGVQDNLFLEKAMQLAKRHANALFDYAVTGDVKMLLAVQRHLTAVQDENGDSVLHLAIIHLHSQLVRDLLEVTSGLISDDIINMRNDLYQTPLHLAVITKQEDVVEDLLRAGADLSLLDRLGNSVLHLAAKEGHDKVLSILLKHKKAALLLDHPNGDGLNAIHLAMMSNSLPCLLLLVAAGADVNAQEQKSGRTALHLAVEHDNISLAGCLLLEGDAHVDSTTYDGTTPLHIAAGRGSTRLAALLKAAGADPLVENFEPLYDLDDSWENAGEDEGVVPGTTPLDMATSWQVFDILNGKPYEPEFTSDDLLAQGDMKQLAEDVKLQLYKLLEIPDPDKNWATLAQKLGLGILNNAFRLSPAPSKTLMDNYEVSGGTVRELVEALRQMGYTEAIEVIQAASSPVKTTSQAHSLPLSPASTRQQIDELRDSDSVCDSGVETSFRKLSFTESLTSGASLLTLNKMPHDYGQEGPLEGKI

On to `c1cc2ccc3cccc4ccc(c1)c2c34`, for which the compound was called inactive in [1], in assay [2], in [3], in assay [4], in assay [5] and in assay [6]. The outcome was “inactive” in assay [7]; “inactive” in assay [8]; “inactive” in assay [9]; “inactive” in [10]; “inactive” with MYC, MYC (gene 4609); “inactive” in assay [11]. Also, the compound was called inactive in assay [12], in assay [13], in assay [14], in [15], in assay [16] and in [17]. Moreover, the call in assay [18] and in assay [19] was inactive.
On to `Cc1cc2c3c(c1)C(c1ccccc1)=N[C@@H](NC(=O)c1ccncc1)C(=O)N3CC2`, for which the result in [1], in assay [2], in assay [3], in assay [4], in assay [5] and in [9] was inactive. For the same compound, the outcome in assay [10] is “inactive”; with MYC, MYC (gene 4609) it was “inactive”; in [11], “inactive”; in assay [12] it was “inactive”; in [14], “inactive”; in assay [15], “inactive”. Moreover, the compound was classed as inactive in [18]. The AC50 (in general, the concentration at which the activity in the assay is half-maximal) in [6] was 50 µM (active); in assay [7], 34.9 µM (active); in assay [8], 21.1 µM (active); in assay [16], 50 µM (active); in assay [17], 50 µM (active); in [19] it was 50 µM (active).
Regarding `CC1=C2C[C@H]3[C@@H](CC=C4C[C@@H](O)CC[C@@]43C)[C@@H]2CC[C@]12O[C@@H]1C[C@H](C)CN[C@H]1[C@H]2C`, the compound was called inactive in assay [1], in assay [2], in assay [3], in assay [4], in assay [5] and in assay [6]. Further, the outcome in [7] was “inactive”; in assay [8] it was “inactive”; in [9], “inactive”; in assay [10], “inactive”; with MYC, MYC (gene 4609) it was “inactive”; in assay [11], “inactive”. Also, the compound was classed as inactive in assay [12], in [14], in [15], in assay [16], in [17] and in [18].
